# Source: PubChem (National Center for Advancing Translational Sciences (NCATS))
# A549 tox-1 = Nrf2 qHTS screen for inhibitors: counterscreen for cytotoxicity; A549 ARE-Fluc cells, CellTiter-Fluor viability, 18-24 h; Potency, µM (highest dose often 46 µM), for inactives: at the highest dose activity change, negative = cytotoxicity, hits mostly inhibitors; 390,000 compounds, 0.16% hits; note: % is set by controls: 0 for no effect and ±100 for the full control effect
#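 Cytotoxicity counterscreen: CellTiter-Fluor fluorescence was measured in A549 ARE_Fluc cells after 18-24 h of compound exposure in a concentration series. The subsequent BugLite luminescent read reports ARE-luciferase activity.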
# ATXN2 expr inh = Primary qHTS for Inhibitors of ATXN expression | HEK-293 ATXN2-luciferase reporter, luminescence, 24 h | Potency, µM (series often up to 57 µM), inactives show top-dose activity change, negative = inhibition, actives largely listed as inhibitors | 360,000 compounds, 0.72% hits | AID 1745845, 2022; note: % is set by controls: 0 for no effect and ±100 for the full control effect; nearly all actives have a fitted effect of over 55% in size
#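 ATXN2-luciferase reporter cells (luciferase flanked by upstream and downstream ATXN2 gene portions) were treated 24 h at 37 °C with compounds at up to 57 uM. SteadyGlo luminescence gave expression; GF-AFC fluorescence gave viability.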
# Nrf2 activator = qHTS of Nrf2 Activators; AREc32 ARE-luciferase reporter (MCF7-derived line), luminescence, 24 h; Potency, µM (highest dose often 46.1 µM), without a hit: top-dose activation, usual class: activators; 410,000 compounds, 0.31% hits; note: % of control where 0% means no effect; nearly all actives have a fitted effect of over 65% in size
#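 Luciferase luminescence (Steady-Glo, 30 min at room temperature) served as the read-out of ARE activation in AREc32 cells treated with compounds for 24 hr at 37 deg C.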
# Nrf2 block = Nrf2 qHTS screen for inhibitors; 360,000 compounds, 2.1% hits; AID 504444, 2011; A549 ARE-Fluc reporter, luciferase luminescence, 18-24 h; Potency, µM (highest dose often 46 µM), without a hit: at the highest dose activity change, negative = inhibition, most hits filed as inhibitors; note: % is set by controls: 0 for no effect and ±100 for the full control effect; nearly all actives have a fitted effect of over 60% in size
#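 Nrf2 function is reported as luminescence of an ARE-controlled luciferase in A549 cells. Compounds were tested at several concentrations, and a CellTiter-Fluor read on the same wells flagged cytotoxicity.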
# S2 tox = Viability Counterscreen for Primary qHTS for Inhibitors of ATXN expression. S2 cells (HEK-293 line with an ATXN2-luciferase reporter) viability, CellTiter-Fluor protease fluorescence, 24 h. Potency, µM (titrated, usually from 56.7 µM), actives largely listed as cytotoxic. 400,000 compounds, 0.49% hits. AID 651635, 2014; note: nearly all actives have a fitted effect of over 40% in size
# FLuc enzyme inh = Nrf2 qHTS screen for inhibitors: Purified Fluc Biochemical Counterscreen for Hit Validation. shares compounds with Nrf2 block. purified firefly luciferase, luminescence inhibition. Potency, µM (top dose mostly 57.5 µM), for the others: at the highest dose activity change, negative = inhibition, usual class: inhibitors. 1,400 compounds, 4% hits; note: % is set by controls: 0 for no effect and ±100 for the full control effect; nearly all actives have a fitted effect of over 65% in size
# Target sequence (P08659 whole entry, looked up): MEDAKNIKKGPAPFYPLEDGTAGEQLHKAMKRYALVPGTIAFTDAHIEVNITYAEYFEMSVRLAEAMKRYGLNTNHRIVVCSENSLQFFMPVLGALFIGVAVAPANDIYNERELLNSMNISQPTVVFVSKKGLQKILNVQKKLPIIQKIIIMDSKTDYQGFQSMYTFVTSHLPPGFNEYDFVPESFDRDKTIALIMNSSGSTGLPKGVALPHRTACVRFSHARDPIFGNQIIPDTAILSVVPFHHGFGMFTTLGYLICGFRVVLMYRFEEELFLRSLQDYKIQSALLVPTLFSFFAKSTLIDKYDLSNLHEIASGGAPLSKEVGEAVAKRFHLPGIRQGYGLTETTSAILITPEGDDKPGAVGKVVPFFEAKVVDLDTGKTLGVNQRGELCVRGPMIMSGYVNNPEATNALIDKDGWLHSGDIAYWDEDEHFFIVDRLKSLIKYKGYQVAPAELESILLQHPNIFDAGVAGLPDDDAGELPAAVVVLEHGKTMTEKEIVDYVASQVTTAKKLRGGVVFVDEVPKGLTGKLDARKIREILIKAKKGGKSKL
# A549 tox-2 = Nrf2 qHTS screen for inhibitors: A549 ARE-Fluc Cytotoxicity Counterscreen for Hit Validation. shares compounds with Nrf2 block. A549 ARE-Fluc cells, cytotoxicity counterscreen. Potency, µM (titrated, usually from 46.1 µM), inactives show at the top dose activity change, negative = cytotoxicity, usual class: inhibitors. 1,400 compounds, 2% hits. AID 720523, 2013;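 note: cells exposed to compounds for 18 to 24 hours; % is set by controls: 0 for no effect and ±100 for the full control effect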
# ARE-Fluc inh = Nrf2 qHTS screen for inhibitors: Nrf2 A549 ARE-Fluc Confirmation Assay for Hit Validation; shares compounds with Nrf2 block; A549 ARE-firefly luciferase reporter, luminescence; Potency, µM (titrated, usually from 46.1 µM), for the others: at the top dose activity change, negative = inhibition, hits mostly inhibitors; 1,400 compounds, 74% hits; AID 720524, 2013; note: % is set by controls: 0 for no effect and ±100 for the full control effect; nearly all actives have a fitted effect of over 65% in size
# * hit, by the source's call; i = inactive; ? = inconclusive; nt = not tested or not shown; [ ] = remark or other dose. Only some compounds are listed: those with a hit (about 2.9% of all), similar ones and a draw of the others. Calls come from the whole dose curve; as a rule, active = well fitted curve in the direction sought with a large enough effect; inconclusive = small, poorly fitted or top-dose-only effect, or another doubt; inactive = no such curve, though single readings can be large; an effect the other way counts as inactive or inconclusive. Potency is the fitted concentration of half-maximal effect.
SMILES,A549 tox-1,ATXN2 expr inh,Nrf2 activator,Nrf2 block,S2 tox,FLuc enzyme inh,A549 tox-2,ARE-Fluc inh
CC(=O)Nc1cccc(-c2cnc(N)c(C(=O)c3cccnc3)n2)c1,?,?,-4.2%,5.17µM*,?,-14.4%,-23.0%,nt
COc1ccc(CC(=O)Nc2cccc(SC)c2)cc1OC,-25.3%,0.1%,-0.5%,2.91µM*,i,-1.1%,-2.6%,8.2µM*
CCOC(=O)c1c(NC(=O)c2cc(=O)c3c(C)cc(C)cc3o2)sc(C)c1C,1.6%,0.5%,2.4%,10.1%,i,nt,nt,nt
COc1ccccc1/C=C(\NC(=O)c1cccc(C)c1)C(=O)Nc1ccccn1,-9.9%,-20.2%,-0.3%,13.2%,i,nt,nt,nt
COc1ccc(-n2c(-c3ccccc3)c[n+]3c2CCC3)cc1,-12.3%,?,0.4%,9.2µM*,?,0.9%,-12.2%,6.51µM*
COc1ccc(CC(=O)Nc2cccc(S(=O)(=O)N3CCCCCC3)c2)cc1OC,?,-36.3%,2.3%,1.84µM*,i,-2.5%,-21.5%,4.11µM*
O=C1Nc2ccccc2N=C(c2ccc3c(c2)OCO3)C1N(C(=O)c1ccnc2ccccc12)c1ccccc1 (stereo not drawn),nt,-36.5%,6.9%,nt,?,nt,nt,nt
Clc1ccc(/C=C/c2ccncc2)cc1Cl,nt,nt,nt,nt,nt,0.0%,-39.4%,?
CC(C)Oc1cccc(C(=O)C2CCCN(Cc3cnc(N4CCOCC4)s3)C2)c1 (stereo not drawn),-18.4%,?,4.2%,9.2µM*,i,1.5%,-10.4%,nt
COc1ccc(Cn2cccc(NC(=O)Nc3cccc(C#N)c3)c2=O)cc1,-9.8%,-19.6%,2.8%,5.17µM*,i,-16.8%,5.3%,?
CCOc1ccc(S(=O)(=O)NCc2ccncc2)cc1,-29.4%,-18.3%,0.4%,0.411µM*,i,-0.1%,-9.4%,0.651µM*
O=S(=O)(NCc1cn2ccsc2n1)c1ccc(Oc2ccccc2)cc1,?,-20.2%,0.3%,7.31µM*,i,-0.6%,-5.8%,7.31µM*
Cc1ccc(CNC(=O)CNC(=S)N(Cc2ccccc2)Cc2cccnc2)cc1,-0.3%,-9.1%,-0.3%,4.1%,i,nt,nt,nt
Cc1cccc(N2CCN(C(=O)c3cnn(-c4ccccc4)c3C3CCN(C(=O)OC(C)(C)C)CC3)CC2)c1C,-26.2%,nt,0.1%,-119.5%,nt,nt,nt,nt
Fc1cccc(Cl)c1Cn1nnc2c(NCc3ccccn3)ncnc21,2.3%,-0.9%,0.8%,-18.7%,i,nt,nt,nt
NC(=O)CSc1nnc(Cc2ccc3c(c2)OCO3)o1,2.8%,-3.4%,-0.4%,-1.1%,i,nt,nt,nt
S=C(NCCc1ccccc1)Nc1cccc2cnccc12,-24.0%,?,3.0%,3.66µM*,i,0.0426µM*,-15.9%,2.59µM*
Cc1c(NS(=O)(=O)c2cccs2)cccc1-c1nc2cccnc2s1,-2.8%,nt,3.2%,3.8%,i,nt,nt,nt
COc1cc2c(cc1OC)CN(C(=O)CN1CCN(S(=O)(=O)c3ccccc3Br)CC1)CC2,-6.8%,nt,-0.6%,1.84µM*,i,2.7%,-16.4%,-4.7%
CCCCCCCC(=O)OCC(=O)[C@@]1(O)CC[C@H]2[C@@H]3CCC4=CC(=O)CC[C@]4(C)[C@H]3[C@@H](O)C[C@@]21C,-1.2%,-6.1%,-1.0%,0.461µM*,i,3.4%,-5.4%,0.326µM*
O=C(CSc1ccc2c(c1)OCCO2)NC(=O)Cc1ccccc1,10.2%,7.1%,-0.7%,13.7%,i,nt,nt,nt
CC(=O)Nc1ccc(S(=O)(=O)N2CCC(C(=O)Nc3nccs3)CC2)cc1,2.7%,12.4%,-0.4%,18.4%,i,nt,nt,nt
Cc1ccc(C2CN(C)C3(C(=O)Nc4ccccc43)C23COc2ccccc2C3=O)cc1 (stereo not drawn),0.7%,-18.5%,3.2%,?,i,nt,nt,nt
COc1ccccc1N=c1oc2cc(O)ccc2cc1C(=O)NCC1CCCO1 (stereo not drawn),nt,-13.2%,2.4%,?,i,-16.2%,0.4%,13µM*
Cc1ccc(-c2cc3cccc[n+]3cc2-c2ccc(C)cc2)cc1,-16.9%,-38.6%,3.3%,3.26µM*,?,0.9%,-11.7%,2.59µM*
SMILES,A549 tox-1,ATXN2 expr inh,Nrf2 activator,Nrf2 block,S2 tox,FLuc enzyme inh,A549 tox-2,ARE-Fluc inh
Cc1ccc(S(=O)(=O)NC(CC(C)C)C(=O)NCC(c2ccco2)N2CCCCC2)cc1 (stereo not drawn),11.9%,-26.7%,3.5%,?,i,nt,nt,nt
O=C(CCn1cnc2onc(-c3ccc(F)cc3)c2c1=O)Nc1ccc(F)c(Cl)c1,-7.8%,nt,-0.5%,?,nt,nt,nt,nt
C/C(=N\NC(=O)c1ccc(Cl)c(Cl)c1)c1ccccn1,?,?,-0.1%,2.31µM*,?,?,-23.3%,nt
COc1ccc(Nc2cc(C(=O)NCCCN(C)Cc3ccccc3)c3ccccc3n2)cc1,-3.1%,nt,-0.8%,nt,nt,nt,nt,nt
CCn1nc(C)c(CNC(=O)c2ccc(OC3CCN(Cc4ccccn4)CC3)cc2)c1C,-15.5%,-27.0%,0.1%,1.46µM*,?,1.3%,-5.6%,1.46µM*
COc1ccc(-c2nc(CSCC(=O)N3CCN(c4cc(Cl)ccc4C)CC3)c(C)o2)cc1,-16.8%,nt,-2.9%,7.31µM*,nt,?,?,11.6µM*
CCC(=O)c1ccc(OCc2ccc(C(=O)c3ccccc3)cc2)cc1,?,nt,0.2%,7.31µM*,i,-2.0%,-2.4%,8.2µM*
CC(=O)OCC(=O)[C@@]1(O)CC[C@H]2[C@@H]3CCC4=CC(=O)CC[C@]4(C)[C@@H]3C(=O)C[C@@]21C,nt,-2.2%,nt,nt,nt,nt,nt,nt
CCOc1ccc(NC(=O)CN(C)C(=O)c2ccccc2OCCOc2ccccc2)cc1OCC,-8.6%,3.3%,0.1%,?,i,nt,nt,nt
COc1ccc(NC(C)C(=O)Nc2cccc(S(=O)(=O)N3CCOCC3)c2)cc1OC (stereo not drawn),?,?,0.3%,6.51µM*,i,-8.2%,-13.0%,6.51µM*
Cc1ccc2nc(-c3cccc(SC4CCCCC4)c3)c(NCc3ccccc3)n2c1,-20.9%,?,-3.6%,?,?,nt,nt,nt
